A selection: hits, their analogues and other compounds. The true share with any hit is near 19%.
HT1080 IDH1KD tx – HT-1080 IDH1 knockdown cell toxicity (counter line). HT-1080 IDH1 knockdown viability, ATP luminescence, 48 h. Potency, µM (titrated, usually from 46.1 µM), inactives show at the highest dose activity, negative = toxicity, actives largely listed as cytotoxic. 360,000 tested, 2% active. AID 686971;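 further: potency means the concentration at half of the fitted maximal effect; 0% = DMSO wells and -100% = cell-free medium wells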
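Using the IDH1-knockdown HT-1080 line run in the same batch and compound series as the NT line, viability after 48 h at 37 °C was determined by CellTiter-Glo luminescence and expressed as % activity.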
HT1080NT lethal – kills 2HG-producing HT-1080-NT fibrosarcoma cells. HT-1080-NT fibrosarcoma viability, CellTiter-Glo ATP luminescence, 48 h. Potency, µM (highest dose often 46.1 µM), without a hit: at the top dose activity, negative = less viability, most hits filed as cytotoxic. 360,000 tested, 1.6% active;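 further: NT is the 2HG producing partner of a matched IDH1 knockdown line; potency means the concentration at half of the fitted maximal effect; 0% = DMSO-treated cells and -100% = media-only wells without cells; nearly all actives have a fitted effect of over 55% in size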
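Viability of the 2HG-overproducing fibrosarcoma line after 48 hours of compound exposure at 37 degrees C was determined by luminescence with CellTiter-Glo, and concentration-effect curves were then fitted and categorized.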
DT40 TDP1 no CPT – qHTS for Inhibitors of human tyrosyl-DNA phosphodiesterase 1 (TDP1): qHTS in cells in absence of CPT; DT40 Tdp1-/- hTDP1 cells, no CPT, ATP luminescence, 48 h; Potency, µM (highest dose often 46.2 µM), for the others: at the highest dose activity change, negative = growth inhibition, most hits filed as inhibitors; 420,000 tested, 15% active; AID 686978, 2013; further: potency means the concentration at half of the fitted maximal effect; nearly all actives have a fitted effect of over 55% in size
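DT40 Tdp1-/-;hTDP1 cells, no CPT (DMSO vehicle only), 400 cells/well; compounds pin-transferred; ≥48 hr, 37 °C; CellTiter-Glo 30 min RT dark, luminescence read.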
DT40 TDP1 CPT – DT40-hTDP1 cell growth loss with CPT; chicken DT40 Tdp1-/-;hTDP1 cells + 20 nM CPT, ATP luminescence, 48 h; Potency, µM (top dose mostly 46.2 µM), without a hit: at the top dose activity change, negative = growth inhibition, actives largely listed as inhibitors; 420,000 tested, 12% active; further: potency means the concentration at half of the fitted maximal effect; nearly all actives have a fitted effect of over 55% in size
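Cell growth measured by CellTiter-Glo luminescence after a minimum 48 h, 37 C compound exposure with 20 nM CPT in Tdp1-knockout DT40 cells stably expressing hTDP1, seeded 400/well; qHTS titration format.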
IL-1B inflam inh – blocks inflammasome-driven IL-1 beta release; THP-1 LPS/ATP IL-1B secretion, AlphaLISA, 16 h; hits give low values; 360,000 tested, 4.7% active; activity change, % at 57.5 µM; in the data active means activity change below about -50%; inconclusive means mostly about -30% to -49%
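THP-1 cells pretreated 1 hr with compounds (up to 57.5 uM final), then stimulated with LPS (250 ng/mL final) plus ATP (1.25 mM final); secreted IL-1B measured by AlphaLISA after 16 hr, decreased signal indicating inhibition.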
Numbers without * were called inactive; i = inactive; ? = inconclusive; · = no result shown; [ ] = dose if it differs, or a comment. Unless noted, the call rests on the fitted dose curve; in most records, active means well fitted curve in the direction sought with a large enough effect; inconclusive means small, poorly fitted or top-dose-only effect, or another doubt; inactive means no such curve, though single readings can be large; an effect the other way counts as inactive or inconclusive. Unless noted, on the % scale 0 is the no-effect control and ±100 the full control effect.

SMILES | HT1080 IDH1KD tx | HT1080NT lethal | DT40 TDP1 no CPT | DT40 TDP1 CPT | IL-1B inflam inh
COC(=O)c1c(C)nn(-c2ccc(OC(F)(F)F)cc2)c1-c1snnc1C | -3% | -6% | 16µM* | ? | -3
CCCn1c(N)cc(=O)n(C)c1=O | 7% | 9% | -4% | 0% | 1
Cc1ccccc1NC(=O)CSc1n[nH]c(-c2ccccn2)n1 | ? | ? | ? | 18µM* | 152
O=C(/C=C/c1ccco1)Nc1cccc(NC(=O)/C=C/c2ccco2)n1 | 12% | 0% | 21µM* | 23µM* | 10
CCC(C)[C@H](NC(=O)NCc1ccc(S(N)(=O)=O)cc1)C(=O)O (some centres undefined) | 5% | 4% | 4% | 5% | 14
Cc1ccc(C(C(=O)NC2CCCCC2)N(Cc2ccco2)C(=O)Cn2cnc3ccccc32)cc1 (centres undefined) | ? | -21% | ? | 18µM* | -2
CC(Sc1n[nH]c(=O)n1Cc1ccccc1)C(=O)NCC1CCCO1 (centres undefined) | 2% | 0% | -6% | -5% | 5
CCOc1ccc(-n2cc(-c3ccccc3)c3c(=O)[nH]cnc32)cc1 | -23% | -23% | ? | -6% | -67*
COC(=O)[C@@]12C[C@@H](CC(=O)NCc3cccc4ccccc34)C(=O)N(Cc3ccco3)C1=CCC(C)(C)C2 | ? | ? | ? | 21µM* | -71*
C=C(C)Cn1c(CCCNC(=O)CCC)nc2ccccc21 | -10% | -2% | 15µM* | 13µM* | 8
Cc1ccc(N(CC(=O)NC2CCCCC2)C(=O)CNC(=O)c2ccco2)c(C)c1 | 4% | 0% | -20% | -2% | -5
O=C(Nc1ccc2nc(-c3ccco3)c(-c3ccco3)nc2c1)N1CCCCCC1 | ? | -29% | 15µM* | 12µM* | ?
O=C1Nc2c(ccc(Cl)c2Cl)C(=O)C1(F)c1ccccc1 (centres undefined) | -14% | -4% | -29% | -16% | -99*
COc1cc(OC)c(NC(=O)CCc2nc(-c3ccc(C)cc3)no2)cc1Cl | -7%[9.24 µM] | -3% | 23µM* | 18µM* | -3
CCn1c2c(c(=O)n3ncc(C(=O)Nc4cccc(Cl)c4C)c13)CN(Cc1ccc(OC)cc1)CC2 | · | · | ? | 21µM* | ·
CNc1c(Br)cc(/C=C2\C=Cc3ccccc32)cc1Br | · | · | ? | -9% | ·
C=CC[C@H](CC(=O)N(CCO)Cc1ccccc1)C(=O)N[C@H](COC(=O)[C@@H](CC=C)Cc1ccc(F)cc1)Cc1c[nH]c2ccccc12 | 21µM* | ? | ? | ? | -56*
Cc1ccc(-c2nnc(Nc3ccc(Br)cc3)c3ccccc23)cc1S(=O)(=O)N1CCN(C)CC1 | · | · | 18µM* | 12µM* | ·
Cc1ccc(NC(=O)CSc2nc3ccccc3nc2N2CCOCC2)cc1 | -21% | ? | 16µM* | ? | 0
CCN(CC)CCNC(=O)c1ccc(NC(=O)CC(NC(=O)c2ccccc2Cl)c2ccccc2)cc1 (centres undefined) | -1% | 4% | 7% | 15% | -7
Cc1ccc(NS(=O)(=O)c2cccc(C(=O)N3CCCCC3)c2)cc1 | 12% | 9% | ? | -26% | 22
CC(=O)NNC(=S)NC(=O)c1cccc([N+](=O)[O-])c1 | -21% | -16% | -30% | 4% | 0
COc1ccc(C(=O)Nn2c(SCC(=O)N3CCC(C)CC3)nc3ccccc3c2=O)cc1 | ? | ? | -21% | -17% | -53*
CCCc1c(C(=O)N/N=C(\C)c2ccc(O)cc2)nnn1-c1nonc1N | 2% | 5% | 0% | -20% | ?
CCOC(=O)c1ccc(Nc2nc(-c3cccnc3)nc3ccccc23)cc1 | ? | 15µM* | 9.2µM* | 16µM* | -21
SMILES | HT1080 IDH1KD tx | HT1080NT lethal | DT40 TDP1 no CPT | DT40 TDP1 CPT | IL-1B inflam inh
Cc1ccc(-c2nn3c(C)nnc3c3ccccc23)cc1S(=O)(=O)NCC(C)O (centres undefined) | · | · | -59% | ? | ·
Cc1c(C(=O)NCCCc2ccncc2)cnn1-c1nccc(-c2ccccc2F)n1 | · | · | 18µM* | -7%[9.04 µM] | ·
CCOC(=O)N1CCN(C(=O)CSCc2ccc(Br)cc2)CC1 | -4% | 0% | ? | -23% | -60*
Cc1ccccc1NC(=S)c1ccc2ccccc2n1 | -4% | 9% | ? | ? | 30
COc1ccccc1CNC(=O)CCSCc1cccc(Cl)c1 | 5% | 1% | -12% | 3% | -72*
CCN(C(=O)c1cn(C)c(=O)c2cc(OC)c(OC)cc12)c1cc(C)ccc1C | 0% | -3% | ? | 13% | 8
COc1ccc(OC)c(S(=O)(=O)n2nc(-c3ccccc3)cc2N)c1 | -20% | -19% | -25% | -30% | 10
O=C(NCc1ccco1)c1cccc(S(=O)(=O)N2CCCC2)c1 | 16% | 7% | -19% | 1% | -8
COc1cc(/C=C2\SC(N)=NC2=O)ccc1OCC(=O)Nc1ccc(C)cc1 | 0% | 2% | 1.5µM* | 1.5µM* | -103*
CCOC(=O)c1c(NC(=O)C2c3ccccc3Oc3ccccc32)sc(C(=O)N(CC)CC)c1C | -11% | -9% | 23µM* | 18µM* | -19
O=c1c2cc(Cl)ccc2nc(-c2ccccc2)n1O | -13% | -27% | -20% | -1% | 26
Cc1csc(CN(C)C(=O)CC2C(=O)NCCN2Cc2ccc(F)c(F)c2)n1 (centres undefined) | 0% | 0% | ? | -7% | -8
O=C1CC(c2ccccc2)Cc2[nH]c(=O)c(-c3nc(-c4cccc(Cl)c4)cs3)cc21 (centres undefined) | · | · | 5.2µM* | 5.2µM* | ·
c1ccc(-c2nnc(CN3CCCc4ccccc43)o2)cc1 | -5% | -2% | 23µM* | ? | 16
CCOC(=O)C1CCN(C(=S)Nc2ccc(CC)cc2)CC1 | 6% | 10% | 7% | 28% | -6
O=C(CSc1ncnc2nc[nH]c12)c1ccccc1 | ? | ? | ? | -29% | -9
CC(C)(C)c1ccc(CC(=O)N2CCC2(C)C(=O)NS(=O)(=O)c2ccc(Cl)cc2)cc1 (centres undefined) | 9% | 10% | 6% | -15% | 39
COC(=O)C1CN(C(=O)COc2ccc(Cl)c(C)c2)c2ccccc2O1 (centres undefined) | 10% | 12% | -11% | -1% | -12
COc1ccc2cc(/C=N/O)c(Cl)nc2c1 | -9% | -16% | ? | -15% | -16
